Assay outcomes from PubChem.
Compounds with a hit are over-represented: about 4.9% of the library has one in this group of screens.
tim10-1 inh: tim10-1 yeast growth inhibition | inhibition, % at 20 µM | S. cerevisiae tim10-1 ts strain growth, BacTiter-Glo, 24 h | AID 463190 | 2.2% of 330,000 active;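 active means inhibition of at least 40%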;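 further: mutant grown at 25 °C; 0% = DMSO wells with yeast and 100% = wells holding no yeast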
NALP1 inh: inhibitors of NALP1 inflammasome in yeast; S. cerevisiae NALP1/ASC/caspase-1 growth, X-gal OD620, 72 h; inhibition, % at 10 µM; 0.61% of 280,000 active; in the data active means inhibition mostly above about 24%, no sharp cut-off; inactive means mostly below about 32%
NALP3 yeast inh: NALP3 inhibition in yeast. inhibition, % at 10 µM. 0.39% of 330,000 active. Yeast reconstituted NLRP3/ASC/caspase-1, beta-gal luminescence, 24 h;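 active means inhibition of 50% or more; inactive means inhibition below 50%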;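 further: plate controls were induced DMSO wells for no effect and uninduced yeast grown without galactose for full effect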
TIM10 inh: inhibits growth of TIM10 yeast strain; inhibition, % at 10 µM; S. cerevisiae TIM10 strain growth, BacTiter-Glo luminescence, 24 h; 1.4% of 330,000 active; AID 463195;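 active means inhibition of 40% or more at the single tested concentration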;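 further: wild-type TIM10 isogenic control strain grown at permissive 25 °C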
SKKanGAS inh: inhibitors of SKKanGAS S. pyogenes growth in kanamycin (SK-promoter or general growth effect). inhibition, % at 7.5 µM. BacTiter-Glo, 6 h. 1.3% of 300,000 active;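 active means mean replicate score, as percent of positive control median, at least 50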;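 further: strain carries kanamycin resistance gene driven by streptokinase promoter and grows in 40 µg/ml kanamycin; loss of luminescence reflects streptokinase promoter inhibition or plain growth inhibition; 0% = median of DMSO wells and 100% = positive control at its reference dose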
tim23-1 inh: inhibits growth of tim23-1 mutant yeast. inhibition, % at 20 µM. 1.3% of 330,000 active. S. cerevisiae tim23-1 growth, BacTiter-Glo luminescence, 24 h. AID 463212;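 active means growth inhibition of the mutant yeast at or above 50%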;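 further: temperature-sensitive mutant grown at 25 °C; plate controls were DMSO-treated mutant yeast for no effect and medium wells lacking yeast for full effect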
Starred values were filed as active, the others as inactive; / = no result shown.

SMILES	tim10-1 inh	NALP1 inh	NALP3 yeast inh	TIM10 inh	SKKanGAS inh	tim23-1 inh
CCC(=O)N1CCN(c2nc3ccc(Br)cc3s2)CC1	2	30*	-2	19	2	22
N#Cc1nc(-c2ccccc2Cl)oc1N1CCN(C(=O)c2ccco2)CC1	-6	1	24	7	69*	5
COc1ccc(/C=N/OCC(=O)OCC(=O)N(C)c2ccccc2)cc1	14	/	11	4	21	13
O=C(Cc1ccccc1)Nc1ncnc2c1C(c1ccccc1)c1c(ccc3ccccc13)O2 (stereo unspecified)	13	/	7	11	/	17
C/[N+]([O-])=C\CC(=O)c1ccc(-c2ccccc2)cc1	21	29*	30	12	4	27
COc1cccc(-c2cc(C(=O)N3C(C)CCCC3C)no2)c1 (stereo unspecified)	29	43*	10	39	-2	32
CCOC(=O)c1ccc(S(=O)(=O)Nc2ccc(N3CCOCC3)cc2)cc1	19	11	21	-10	-3	18
COCCN1C(=O)/C(=C/c2ccc(OCc3ccc(C(=O)O)cc3)c(OC)c2)SC1=Nc1ccccc1	24	25	18	22	91*	6
Cc1cc(-c2c(C)[nH]n(-c3ccc(Cl)cc3)c2=O)n(-c2ccc(Cl)cc2)n1	13	-7	15	14	101*	19
COc1cc(NC(=O)c2cc3nc(-c4ccccc4)cc(-c4ccccc4)n3n2)cc(OC)c1OC	9	11	26	22	54*	15
Cc1ccc2nc(N(CCCN(C)C)C(=O)CCc3ccccc3)sc2c1	/	48*	/	/	3	/
CCOC(=O)c1sc2ncnc(NCC(c3cccs3)N(C)C)c2c1C (stereo unspecified)	33	12	16	7	53*	44
CC1CCC(C(=O)c2c(O)c3ccccc3oc2=O)CC1 (stereo unspecified)	-14	16	3	-18	53*	24
O=C(O)c1ccccc1SC1CC(=O)N(c2ccccc2)C1=O (stereo unspecified)	33	57*	18	7	3	36
N#Cc1ccc(C(=O)NC(=S)N2CCN(C=O)CC2)cc1	23	/	5	3	/	11
CC1CCc2[nH]c3ccc(C(=O)N(C)CC(=O)Nc4ccccc4C(F)(F)F)cc3c2C1 (stereo unspecified)	31	/	7	20	8	32
Cc1ccc(NC(=O)C2=NNC(=O)CC2)cc1F	0	36*	-1	-8	-18	10
O=C(c1nc2ccc(Cl)cn2c1CN1CCCC1)N1CCc2ccccc2C1	22	11	9	0	2	16
Cc1nnc(NC(=O)CCn2c(=O)oc3ccc(Cl)cc32)s1	-1	13	8	-6	-1	-11
O=C(C[n+]1cnn(CC(=O)c2ccc(Cl)cc2Cl)c1)c1ccc([N+](=O)[O-])cc1	/	/	/	/	93*	/
Cc1ccc(C)c(NS(=O)(=O)c2ccc(-c3cnc(C4CC4)o3)cc2)c1	36	-1	12	0	4	42
O=c1cc(O)nc(SCc2ccc(Cl)cc2)[nH]1	0	5	-9	6	104*	6
Cc1nc2ccc(NC(=O)Cc3ccsc3)cc2s1	1	-2	19	-15	2	1
CC(=O)C[C@@H](O)CC(=O)[C@@H]1OC(=O)[C@@H](C)CCCCc2ccccc21	11	/	8	4	/	20
CSc1cccc(NC(=S)NC(=O)CCc2ccccc2)c1	23	11	16	18	60*	45
SMILES	tim10-1 inh	NALP1 inh	NALP3 yeast inh	TIM10 inh	SKKanGAS inh	tim23-1 inh
COC(=O)COc1ccc2c(=O)c(-c3ccccc3)coc2c1	18	10	11	9	7	17
COc1ccccc1NC(=O)c1ccc(NC(=O)c2cc3c(s2)CCC3)cc1	9	26	18	1	73*	-1
CCCCn1c(N)c(N(CC)C(=O)C2CCN(C(=O)c3ccccc3C)CC2)c(=O)[nH]c1=O	5	/	3	0	/	6
COc1ccc(C(=O)NCC(c2ccco2)N2CCc3ccccc32)c(OC)c1 (stereo unspecified)	15	/	19	18	3	21
Cn1nnnc1SCC1=C(C(=O)O)N2C(=O)C(NC(=O)C3CC3c3ccccc3)C2SC1 (stereo unspecified)	-4	22	10	-3	101*	-5
CCNC(=O)NC(=O)C(C)OC(=O)c1ccc(-n2nc(SC)sc2=S)cc1 (stereo unspecified)	34	21	15	4	6	29
O=S(=O)(N[C@H]1C[C@@H](NS(=O)(=O)OCC(Cl)(Cl)Cl)C2CCCCC21)OCC(Cl)(Cl)Cl (stereo partly specified)	/	-6	/	/	93*	/
CCOC(=O)C[C@H]1c2cc(C(F)(F)F)ccc2S(=O)(=O)N1C(C)C	2	/	-22	-10	-1	7
Cc1nn(-c2ccccc2)c(Cl)c1C1C(C#N)=C(N)OC2=C1C(=O)CC(C)(C)C2 (stereo unspecified)	18	1	3	13	85*	11
O=C(C1CC1)N1CCc2[nH]c3ccccc3c2C1	8	0	19	-2	9	0
O=C(c1ccc2c3c(cccc13)CC2)C1CCCN(Cc2ccccn2)C1 (stereo unspecified)	-32	21	15	-20	69*	-6
Cc1cccc(CN2CCN(CCCc3ccccc3)CC2)c1	-36	31*	19	-38	4	-83
O=C(NC1CCCC1)c1cc(COc2ccc3ncccc3c2)on1	-13	-68	13	-7	-11	-1
O=c1c2cc(Br)ccc2nc(-c2ccc(Cl)cc2)n1O	/	4	/	/	89*	/
Cc1ccc(/C=N/NC(=O)CN2CCN(Cc3ccccc3)CC2)o1	-18	45*	8	-3	5	-8
CCOc1ccc(C(=O)C(CN2CCOCC2)c2ccccc2)cc1 (stereo unspecified)	/	84*	/	/	2	/
CNC(=O)CN1C(=O)CSc2ncccc21	16	41*	-2	8	-3	-4
CC(C)C[C@H](NC(=O)c1[nH]cnc1C(=O)N[C@@H](C)C(=O)OC(C)(C)C)C(=O)OCc1ccccc1	23	/	9	30	73*	29
COc1ccccc1C(=O)NC(CCSC)C(=O)NCc1ccncc1 (stereo unspecified)	-22	/	14	3	/	6
[O-][N+]1=c2ccc(Nc3ccccc3)cc2=NC12CCCCC2	/	28	/	/	8	/
Cc1ccsc1/C=N/NC(=O)Cc1ccc(Cl)cc1	1	/	12	-1	-10	22
Nc1c([N+](=O)[O-])c(=O)oc2ccccc12	1	-18	9	12	-8	4
CC(C)(C)c1cc(OC(=O)C2CCCC2)ccc1O	-11	24	6	24	23	15
